An excerpt weighted towards active compounds, which were near 12% of everything screened.
G9a block: G9a (human) methyltransferase inhibition; Potency, µM (top dose mostly 102 µM), actives largely listed as inhibitors; 350,000 compounds, 8.8% hits; G9a H3K9 monomethylation, AlphaScreen, 2 h; Q96KQ7; further: nearly all actives have a fitted effect of over 75% in size
Target sequence (Q96KQ7 913-1193 limits assumed): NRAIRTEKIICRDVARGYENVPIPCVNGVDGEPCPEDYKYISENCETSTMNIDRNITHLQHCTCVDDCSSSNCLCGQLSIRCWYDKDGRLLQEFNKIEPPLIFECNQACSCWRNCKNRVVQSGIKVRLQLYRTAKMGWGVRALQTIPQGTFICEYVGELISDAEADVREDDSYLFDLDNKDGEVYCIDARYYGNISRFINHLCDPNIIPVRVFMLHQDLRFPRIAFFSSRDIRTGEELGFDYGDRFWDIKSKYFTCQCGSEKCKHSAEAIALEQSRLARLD
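Methyltransferase reactions run at room temperature for 2 h (20 nM enzyme, 500 nM biotin-H3K9 peptide, 20 uM SAM) after a 15 min compound preincubation; product detected by AlphaScreen beads and anti-H3K9me1 antibody.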
Sfp inh: inhibitors of Bacillus subtilis Sfp phosphopantetheinyl transferase. Q9F4F7. Biochemical Sfp PPTase activity, qHTS. Potency, µM, most hits filed as inhibitors. 310,000 compounds, 3.5% hits;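 further: the enzyme is Sfp with the accession as filed and its product quenches rhodamine fluorescence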
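After 15 min at room temperature with compound, 15 nM Sfp received 5 uM rhodamine-CoA plus 12.5 uM BHQ-2-ybbR (50 mM Hepes pH 7.6, 10 mM MgCl2). Rate came from the fluorescence difference over 30 min, ex 525/em 598 nm.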
JMJD2A Tudor inh: inhibitors of human JMJD2A Tudor domain; O75164; AlphaScreen JMJD2A-Tudor / H3K4me3 peptide binding; Potency, µM (highest dose often 114 µM), hits mostly inhibitors; 390,000 compounds, 4.4% hits; further: nearly all actives have a fitted effect of over 50% in size
PLK1 PBD block: blocks phosphopeptide binding to human PLK1 polo-box domain; 360,000 compounds, 2.8% hits; P53350; Potency, µM, hits mostly inhibitors; Plk1 PBD binding of FITC phosphopeptide, fluorescence polarization; further: series mostly up to about 57 µM; nearly all actives have a fitted effect of over 65% in size
HP1b chromo inh: inhibitors of HP1-beta chromodomain binding to methylated histone tails | P83916 | AlphaScreen HP1-beta / biotin-H3K9me3 peptide binding | Potency, µM (titrated, usually from 114 µM), hits mostly inhibitors | 390,000 compounds, 0.56% hits; further: nearly all actives have a fitted effect of over 70% in size
Target sequence (P83916 whole entry, looked up): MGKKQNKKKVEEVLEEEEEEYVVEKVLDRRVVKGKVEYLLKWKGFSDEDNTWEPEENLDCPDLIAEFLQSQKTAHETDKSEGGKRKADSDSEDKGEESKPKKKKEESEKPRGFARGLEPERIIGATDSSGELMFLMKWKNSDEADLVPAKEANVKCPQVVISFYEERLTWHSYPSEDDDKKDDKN
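AlphaScreen: HP1-beta (50 nM) preformed 30 min with biotin-H3(1-18)K9me3 peptide (50 nM) in PBS pH 7.4, 0.01% Tween-20. Compound added for 30 min at RT, then streptavidin donor/nickel chelate acceptor beads (10 ug/mL) for 30 min.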
BAZ2B inh: BAZ2B (human) inhibition | 360,000 compounds, 4.4% hits | Q9UIF8 | Potency, µM (series often up to 114 µM), usual class: inhibitors | AlphaScreen BAZ2B-H3K14Ac peptide displacement | AID 504333; further: nearly all actives have a fitted effect of over 60% in size
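Multi-concentration screen (max 110 uM) measuring displacement of acetylated histone H3 peptide from BAZ2B by AlphaScreen, using 50 nM protein, 50 nM peptide and 10 ug/mL streptavidin donor plus Ni-chelate acceptor beads.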
Large screens that a line does not name were inactive. The call rests on the fitted dose curve; in most records, active means well fitted curve in the direction sought with a large enough effect; inconclusive means small, poorly fitted or top-dose-only effect, or another doubt; inactive means no such curve, though single readings can be large; an effect the other way counts as inactive or inconclusive.

O=C(O)c1cc2ccccc2c(N=Nc2cccnc2)c1O	G9a block 50µM, HP1b chromo inh inconclusive, BAZ2B inh inconclusive
CCc1ccc(NC(=O)C(C)OC(=O)Cn2[nH]c(=O)c3ccccc3c2=O)cc1 (stereo unspecified)	none (no result: G9a block, Sfp inh, JMJD2A Tudor inh, HP1b chromo inh, BAZ2B inh)
COc1cccc(NC(=O)CCN2C(=O)C3CC=CCC3C2=O)c1 (stereo unspecified)	none
N#Cc1c(-c2ccccc2)cc(-c2ccccc2)nc1SCC(O)CS(=O)(=O)Cc1ccccc1 (stereo unspecified)	G9a block 4.47µM (no result: Sfp inh, PLK1 PBD block)
O=C(Nc1ccccc1)N1CCC2(CC1)CCN(C(=O)c1csnn1)CC2	none (no result: JMJD2A Tudor inh, PLK1 PBD block, HP1b chromo inh, BAZ2B inh)
FC(F)(F)c1ccccc1CN1CCN(C2CCCCCC2)CC1	G9a block 2.5µM, JMJD2A Tudor inh 6.3µM, HP1b chromo inh inconclusive, BAZ2B inh 50µM
N/C(=N\OC(=O)CSc1ccccc1)c1ccc([N+](=O)[O-])cc1	JMJD2A Tudor inh inconclusive, PLK1 PBD block 26.7µM, HP1b chromo inh inconclusive, BAZ2B inh inconclusive
Cc1n[nH]c(C)c1CCCCOc1ccccc1	G9a block 50.1µM
COCCNC(=O)c1cn(C(C)c2ccccc2F)nn1 (stereo unspecified)	none
CC(Nc1ccc2ccccc2c1)C(=O)N/N=C/c1ccncc1 (stereo unspecified)	none (no result: Sfp inh)
CSc1ccccc1NC(=O)CN(C)C(=O)c1ccc(-n2cccn2)cc1	none (no result: Sfp inh)
CC(=O)Nc1sc(C)c(C)c1C(=O)OC(C)C	JMJD2A Tudor inh inconclusive, PLK1 PBD block 26.7µM, HP1b chromo inh inconclusive
S=c1[nH]nc(C(c2ccccc2)C2CCCCC2)o1 (stereo unspecified)	G9a block 44.7µM, PLK1 PBD block inconclusive
CC(=O)NC(CC(=O)Nc1cccc(S(=O)(=O)N2CCCCC2)c1)c1ccccc1 (stereo unspecified)	G9a block 50µM
CC(Sc1nc2ccccc2c(=O)[nH]1)C(=O)O (stereo unspecified)	G9a block 3.2µM
O=C(CNC(=O)c1ccco1)OCC(=O)c1ccc([N+](=O)[O-])cc1	G9a block 25µM, Sfp inh inconclusive, PLK1 PBD block inconclusive
Cc1cccc(N2CCN(C(=O)C(C)C)CC2)c1C	PLK1 PBD block 30µM
O=C1CC(/C=C/c2ccc([N+](=O)[O-])cc2)=Nc2ccccc2N1	Sfp inh 22µM, PLK1 PBD block inconclusive, BAZ2B inh inconclusive (no result: G9a block)
CC(C)c1nnc(N2C(=O)c3oc4ccccc4c(=O)c3C2c2ccccc2F)s1 (stereo unspecified)	none (no result: Sfp inh, PLK1 PBD block)
CCOc1cc(N2CCOCC2)c(OCC)cc1NS(=O)(=O)c1cc(NC(C)=O)ccc1OC	G9a block 44.7µM, BAZ2B inh 70.8µM
COc1ccc2oc(C(=O)OCC(=O)NCc3ccccc3OC)c(C)c2c1	none (no result: Sfp inh)
COc1ccc(-c2ccc(CCC(=O)O)n2-c2ccc(Cl)cc2C)cc1	G9a block inconclusive, JMJD2A Tudor inh inconclusive, BAZ2B inh inconclusive (no result: Sfp inh, PLK1 PBD block)
c1cc(SSc2ccncc2)ccn1	G9a block 0.56µM, Sfp inh 35µM, JMJD2A Tudor inh 14µM, PLK1 PBD block 1.9µM, HP1b chromo inh inconclusive, BAZ2B inh inconclusive
COc1ccc([C@@H]2[C@H]3C(=O)N(c4cccc(C(F)(F)F)c4)C(=O)[C@H]3ON2C)cc1	G9a block 45µM
COc1ccc(CN2CCNC(=O)C2CC(=O)NCc2cc(C)n(C)n2)c(F)c1 (stereo unspecified)	G9a block 25µM
CN(C)CCCN1C(=O)c2cccc3c(Br)ccc(c23)C1=O	PLK1 PBD block inconclusive, BAZ2B inh inconclusive
O=C(NCc1ccccc1)N1CCN(c2ccc(F)cc2)CC1	PLK1 PBD block 2.99µM, HP1b chromo inh inconclusive
CN(C)c1ccc(C(=O)C(O)c2ccccc2)cc1 (stereo unspecified)	none
Cc1ccc(C(=O)Nc2nc(-c3ccccn3)cs2)cc1S(=O)(=O)N1CCOCC1	G9a block inconclusive, PLK1 PBD block 7.5µM, BAZ2B inh 25µM (no result: Sfp inh)
COc1cccc(C(=O)NCC(=O)N2CCC3(CC2)NCCc2[nH]cnc23)c1	none
C=CCn1c(-c2ccccn2)n[nH]c1=S	none (no result: G9a block, Sfp inh, JMJD2A Tudor inh, HP1b chromo inh, BAZ2B inh)
CCCCn1cnc2cc(NC(=O)c3cc(OC)c(OC)c(OC)c3)ccc21	none (no result: Sfp inh, PLK1 PBD block)
COc1cc(/C=N/Nc2ccccc2C(F)(F)F)ccc1O	JMJD2A Tudor inh 56µM, PLK1 PBD block inconclusive, HP1b chromo inh inconclusive (no result: G9a block)
O=C(c1ccccc1)c1ccc(NCCCn2ccnc2)c([N+](=O)[O-])c1	JMJD2A Tudor inh 40µM, HP1b chromo inh inconclusive, BAZ2B inh 40µM
COc1ccc(-n2nnnc2C(c2ccccc2OC(F)(F)F)N2CCN(C/C=C/c3ccccc3)CC2)cc1 (stereo unspecified)	none (no result: G9a block, Sfp inh, JMJD2A Tudor inh, HP1b chromo inh, BAZ2B inh)
CC(=O)NS(=O)(=O)c1ccc(NC(=O)c2cc3c(=O)n4ccccc4nc3s2)cc1	none (no result: G9a block)
Cc1[nH]c(C(=O)O)c(C#N)c1C(=O)c1ccccc1	G9a block inconclusive, PLK1 PBD block inconclusive
CC(C(=O)Nc1ccc(O)cc1C(=O)O)N1C(=O)/C(=C\c2cccs2)SC1=S (stereo unspecified)	G9a block 7.9µM, Sfp inh 22µM, JMJD2A Tudor inh 45µM, PLK1 PBD block 6.7µM, HP1b chromo inh inconclusive, BAZ2B inh 50µM
CCOC(=O)c1[nH]cnc1C(=O)Nc1cccc(Cl)c1	G9a block inconclusive, BAZ2B inh 89µM
O=C1C(=O)N(Cc2ccc(Cl)c(Cl)c2)c2ccccc21	Sfp inh 50µM (no result: G9a block, JMJD2A Tudor inh, PLK1 PBD block, HP1b chromo inh, BAZ2B inh)
CC(NC(=O)COC(=O)CN1C(=O)NC2(CCCC2)C1=O)c1ccc(F)cc1 (stereo unspecified)	none (no result: G9a block, Sfp inh, BAZ2B inh)
Cc1cc(O)c(NC(=S)NC(=O)c2ccc(-c3ccc(Cl)cc3)o2)cc1C	Sfp inh inconclusive
COc1cccc(-c2csc(N3CCN(C(=S)Nc4ccccc4)CC3)n2)c1	none
CCn1c(SCc2nc3sc(C(=O)O)c(C)c3c(=O)[nH]2)nc2ccccc21	G9a block 2.5µM, Sfp inh inconclusive, JMJD2A Tudor inh 40µM, PLK1 PBD block inconclusive, HP1b chromo inh 28µM, BAZ2B inh 25µM
CC(C)c1ccc(OC(=O)c2cc(-c3ccccc3)on2)cc1	none (no result: Sfp inh, PLK1 PBD block)
CCNC(=O)C1CC(=O)N(Cc2ccc3c(c2)OCO3)C(=Nc2ccc(OCC)cc2)S1 (stereo unspecified)	BAZ2B inh 50µM
CCOC(=O)Cn1nnnc1CN(Cc1ccc(OC)cc1)Cc1cc2cc(C)cc(C)c2[nH]c1=O	G9a block 22µM, Sfp inh 35µM
CC1=C(C#N)C(c2cccnc2)C2=C(CCCC2=O)N1 (stereo unspecified)	PLK1 PBD block inconclusive
COc1ccccc1CNCC(=O)Nc1ccc(C#N)cc1	G9a block 5.62µM, JMJD2A Tudor inh inconclusive, BAZ2B inh 50.1µM
Nc1cc(=O)[nH]c(SCC(=O)Nc2ccc(N3CCCCC3)cc2)n1	none (no result: G9a block, Sfp inh, BAZ2B inh)
